The values below come from PubChem BioAssay (Tox21).

SMILES strings stand for the structures. Values joined by “and” are separate entries in the source; they are usually repeats but may differ in a detail not shown here. Equal entries are not always repeated. Unmarked numbers belong to inactive results. Records with an inconclusive call do not appear. Active and inactive are the calls of the source. Unless noted, calls follow the shape of the dose curve; as a rule, active = well fitted curve in the direction sought with a large enough effect in the repeat runs; inconclusive = weak or mixed curves; inactive = no such curve, though single readings can be large; an effect the other way counts as inactive or inconclusive.

In assay [1] the target is Thyrotropin receptor (Homo sapiens) (UniProt P16473). Briefly: qHTS assay to identify small molecule agonists of the thyroid stimulating hormone receptor (TSHR) signaling pathway (AID 1224843; calls by dose curve; also: % is scaled to controls: 0 for no effect and ±100 for the full control effect; nearly all actives have a fitted effect of over 45% in size). The procedure, abridged: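 Agonist-mode screen: TSHR HEK293 cells received test chemicals for half an hour at room temperature, then HTRF cAMP detection reagents for one hour prior to fluorescence measurement. Each chemical ran as a 15-concentration series, triplicated.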
Sequence of Thyrotropin receptor (Homo sapiens) (P16473 whole entry, looked up): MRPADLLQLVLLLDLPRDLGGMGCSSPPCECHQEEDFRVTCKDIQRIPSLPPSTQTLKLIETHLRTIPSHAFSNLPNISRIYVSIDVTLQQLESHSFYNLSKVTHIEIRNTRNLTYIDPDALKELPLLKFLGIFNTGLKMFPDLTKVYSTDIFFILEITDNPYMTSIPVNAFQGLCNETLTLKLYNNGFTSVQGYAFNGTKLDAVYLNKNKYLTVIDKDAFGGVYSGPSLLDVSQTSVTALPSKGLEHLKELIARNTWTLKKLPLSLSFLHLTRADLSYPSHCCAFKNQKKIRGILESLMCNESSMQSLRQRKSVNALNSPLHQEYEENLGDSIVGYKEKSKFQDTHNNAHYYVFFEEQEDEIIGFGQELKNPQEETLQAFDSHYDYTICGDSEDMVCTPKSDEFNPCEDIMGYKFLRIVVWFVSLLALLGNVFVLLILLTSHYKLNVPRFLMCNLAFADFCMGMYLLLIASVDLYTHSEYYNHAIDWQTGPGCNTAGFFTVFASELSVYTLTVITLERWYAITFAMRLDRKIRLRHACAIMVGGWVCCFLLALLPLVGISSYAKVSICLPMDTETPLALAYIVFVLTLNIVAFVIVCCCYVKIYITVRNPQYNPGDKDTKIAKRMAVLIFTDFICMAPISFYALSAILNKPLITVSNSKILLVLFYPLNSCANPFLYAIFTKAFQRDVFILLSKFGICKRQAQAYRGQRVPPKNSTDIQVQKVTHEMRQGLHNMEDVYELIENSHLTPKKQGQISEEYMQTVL
For orientation: In qHTS, concentration-response curves come from the screen itself.

A short description of assay [2]: qHTS assay to identify small molecule agonists of the hypoxia (HIF-1) signaling pathway - cell viability counter screen (AID 1224844; calls by dose curve; also: nearly all actives have a fitted effect of over 50% in size; also: potency is read from the fitted curve at half-maximal effect). An outline of the steps: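 Same wells as the HIF-1 reporter screen; ME-180 cells carrying HRE-bla, 17 hr treatment at 37C; CellTiter-Glo luminescence read after 30 min at room temperature.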
The nature of assay [3]: qHTS assay to identify small molecule agonists of H2AX (AID 1224845; active = well fitted activation curve with a large enough effect in the signal ratio in the repeat runs, not every such curve was filed as active; the % refers to the signal ratio; also: potency is read from the fitted curve at half-maximal effect). An outline of the steps: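 Wild-type CHO-K1 cells, plated overnight, exposed 3hr at 37C to 15 concentrations (0.76% DMSO final). Lysed, then HTRF anti-pH2AX (S139) cryptate and anti-H2AX-d2 antibodies, 24 hr room temperature; 665/620 nm emission read.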
The nature of assay [4]: qHTS assay to identify small molecule agonists of the hypoxia (HIF-1) signaling pathway (AID 1224846; active = well fitted activation curve with a large enough effect in the signal ratio in the repeat runs, not every such curve was filed as active; the % refers to the signal ratio; also: % is scaled to controls: 0 for no effect and ±100 for the full control effect). The procedure, abridged: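 In ME-180 cells bearing an HRE-bla construct, 17 h treatment with DMSO-dissolved compounds at 37C was followed by CCF4-AM loading to quantify reporter induction.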
Assay [5] in a line: qHTS assay to identify small molecule agonists of H2AX - cell viability counter screen (AID 1224847; calls by dose curve; also: top concentration of the series differs between compounds; % is scaled to controls: 0 for no effect and ±100 for the full control effect; nearly all actives have a fitted effect of over 30% in size). The procedure, abridged:
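CHO-K1 cells plated overnight at 37C, then exposed 3 h at 37C to compounds at 15 concentrations (0.76% DMSO final). Viability by CellTiter-Glo luminescence after 30 min at room temperature.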

Assay [6] is described as follows: qHTS RealTime-Glo MT Cell Viability Assay in HepG2 cells - 24 hour (AID 1224867). Also: % is scaled to controls: 0 for no effect and ±100 for the full control effect; nearly all actives have a fitted effect of over 50% in size. The procedure, abridged: (§1)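 Cell number in HepG2 cultures estimated from NanoLuc luminescence generated by metabolic reduction of a prosubstrate by living cells. The homogeneous, nonlytic format allowed repeated reads at 0, 8, 16, 24, 32 and 40 h of compound exposure.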
The nature of assay [7]: A CellTox Green Cytotoxicity Assay to monitor cytotoxicity in HEK293 cells - 0 hour (AID 1224869). Also: % is scaled to controls: 0 for no effect and ±100 for the full control effect; nearly all actives have a fitted effect of over 50% in size. The procedure, abridged:
(§2)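 Homogeneous no-lysis format: HEK293 cell suspension mixed with CellTox Green reagent, seeded, incubated 5 h at 37 C/5% CO2, then dosed by pintool with compound in DMSO.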

Assay [8] is described as follows: qHTS RealTime-Glo MT Cell Viability Assay in HepG2 cells - 40 hour (AID 1224870). Also: % is scaled to controls: 0 for no effect and ±100 for the full control effect; nearly all actives have a fitted effect of over 50% in size. The procedure, abridged: (§3)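 HepG2 cells (600/well) mixed with RealTime-Glo MT reagent, settled 5 h at 37 C/5% CO2 before compound addition. Nonlytic NanoLuc luminescence from viable-cell prosubstrate reduction read repeatedly during 40 h treatment at 37 C.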
Assay [9] in a line: A CellTox Green Cytotoxicity Assay to monitor cytotoxicity in HEK293 cells - 40 hour (AID 1224871). Also: % is scaled to controls: 0 for no effect and ±100 for the full control effect; nearly all actives have a fitted effect of over 45% in size. The procedure, abridged:
as §2

Assay [10] is described as follows: qHTS RealTime-Glo MT Cell Viability Assay in HepG2 cells - 8 hour (AID 1224873). Also: % is scaled to controls: 0 for no effect and ±100 for the full control effect; nearly all actives have a fitted effect of over 55% in size. An outline of the steps: as §3
A short description of assay [11]: A CellTox Green Cytotoxicity Assay to monitor cytotoxicity in HepG2 cells - 16 hour (AID 1224876). Also: % is scaled to controls: 0 for no effect and ±100 for the full control effect; nearly all actives have a fitted effect of over 45% in size. An outline of the steps:
(§4)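 Fluorescent DNA-binding dye, 600 HepG2 cells/well, 5 h preincubation then compound in DMSO; same plates read at 0–40 h, 37 C.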

A short description of assay [12]: qHTS RealTime-Glo MT Cell Viability Assay in HepG2 cells - 32 hour (AID 1224877). Also: nearly all actives have a fitted effect of over 55% in size. Also: potency is read from the fitted curve at half-maximal effect. The procedure, abridged: as §1
Assay [13] in a line: A CellTox Green Cytotoxicity Assay to monitor cytotoxicity in HepG2 cells - 24 hour (AID 1224878). Also: nearly all actives have a fitted effect of over 45% in size. Also: potency is read from the fitted curve at half-maximal effect. As to Cytotoxicity: % is scaled to controls: 0 for no effect and ±100 for the full control effect. An outline of the steps:
as §4

Assay [14] can be described thus: A CellTox Green Cytotoxicity Assay to monitor cytotoxicity in HepG2 cells - 40 hour (AID 1224879). Also: nearly all actives have a fitted effect of over 40% in size. Also: potency is read from the fitted curve at half-maximal effect. The procedure, abridged:
as §4

Assay [15] can be described thus: qHTS RealTime-Glo MT Cell Viability Assay in HEK293 cells - 32 hour (AID 1224868). Also: nearly all actives have a fitted effect of over 50% in size. Also: potency is read from the fitted curve at half-maximal effect. The procedure, abridged: (§5)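 Homogeneous bioluminescent viability format in HEK293 cells (600 cells/well). Following 5 h at 37 C/5% CO2, 23 nL compound was pintooled; the signal was measured repeatedly during 40 h incubation.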
Assay [16] is described as follows: qHTS RealTime-Glo MT Cell Viability Assay in HEK293 cells - 16 hour (AID 1224872). Also: nearly all actives have a fitted effect of over 50% in size. Also: potency is read from the fitted curve at half-maximal effect. An outline of the steps:
as §5

The nature of assay [17]: qHTS RealTime-Glo MT Cell Viability Assay in HEK293 cells - 40 hour (AID 1224874). Also: nearly all actives have a fitted effect of over 50% in size. Also: potency is read from the fitted curve at half-maximal effect. As to max response: % is scaled to controls: 0 for no effect and ±100 for the full control effect. The note with it: RealTime-Glo luminescence; max response: active compounds read low. An outline of the steps: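 Measured as luminescence from the same continuously cultured HEK293 wells at successive time points (0, 8, 16, 24, 32, 40 h) after compound addition. Reagent present from seeding; dosing at 5 h; incubation 37 C.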

Assay [18] is described as follows: A CellTox Green Cytotoxicity Assay to monitor cytotoxicity in HEK293 cells - 24 hour (AID 1224875). An outline of the steps:
as §2

Assay [19] is described as follows: qHTS assay to identify small molecule agonists of the estrogen related receptor (ERR) signaling pathway from Tox21 library (AID 1224849; calls by dose curve; also: % is scaled to controls: 0 for no effect and ±100 for the full control effect; nearly all actives have a fitted effect of over 15% in size). Particulars: ERR reporter cell line, ONE-Glo luciferase, 18 h; at 92.4 µM (top of the series) unless noted. The procedure, abridged:
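Reporter cells (ERR, NTP source) treated with Tox21 10K compounds 18 h, 37 C. Readout: ONE-Glo luminescence, 30 min RT.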

The nature of assay [20]: qHTS assay to identify small molecule antagonists of the estrogen related receptor (ERR) signaling pathway from Tox21 library (AID 1224848). The procedure, abridged:
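Quantitative high-throughput format: ERR reporter cells (2,000/well) pre-incubated 6 h, treated 18 h at 37 C with compounds in DMSO alongside positive and negative controls, then read by ONE-Glo luminescence.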

For `N#C/C(=C1\SCC(c2ccccc2Cl)S1)n1ccnc1` (stereo unspecified), the Potency result in [1], in [2], in assay [3], in assay [5], in assay [6] and in assay [7] was “inactive” each time. Moreover, the Potency entry in assay [8], in assay [9], in assay [10], in [11], in [12] and in assay [13] was “inactive” throughout. Also, the Potency entry in [14] was “inactive”. In [4], the compound was classed as inactive.

With `O=C(CCCN1CCN(c2ccc(F)cc2)CC1)NC1c2ccccc2CSc2ccccc21` (stereo unspecified), the Potency result in assay [1], in assay [2], in assay [3], in [7], in assay [9] and in assay [18] was “inactive” each time. Besides, in assay [4], the compound was classed as inactive. The Potency in assay [15] was 19 µM (active); in [16] it was 19 µM (active); in assay [17] it was 16.9 µM (active); in [12] it was 23.9 µM (active); in assay [13], 23.9 µM (active); in assay [14], 23.9 µM (active).

For the compound `C[Si](NC1CCCCC1)(NC1CCCCC1)NC1CCCCC1`, the Potency entry in [1], in assay [3], in [5], in assay [6], in assay [15] and in assay [7] was “inactive” each time. For the same compound, the Potency entry in assay [8], in assay [9], in assay [16], in [10], in assay [11] and in [12] was “inactive” in each case. Moreover, the Potency entry in assay [13] and in [14] was “inactive” in each case. For the same compound, the Potency in [2] was 19.5 µM (active). Also, in assay [17], the max response is -24.6%.

Take `CCCCCC=CCC=CCCCCCCCC(=O)OCC`: the Potency result in assay [1], in assay [2], in assay [5], in assay [6], in assay [7] and in assay [8] was “inactive” each time. In addition, the Potency entry in [9], in assay [16], in assay [18], in assay [11], in assay [12] and in [13] was “inactive” in each case. Further, the Potency entry in assay [14] is “inactive”. Further, the Potency in assay [3] was 55.2 µM (active). Besides, the compound was classed as inactive in assay [4]. In addition, the max response in assay [17] is -1.44%.

As for `COCc1c(C(C)C)nc(C(C)C)c(/C=C/[C@@H](O)C[C@@H](O)CC(=O)O)c1-c1ccc(F)cc1`, the Potency entry in assay [1], in assay [2], in assay [3], in [5], in [7] and in assay [9] was “inactive” throughout. Also, the Potency result in assay [18] and in assay [11] was “inactive” each time. In [4], the compound was classed as inactive. Further, the Potency in assay [13] is 301 nM (active) and 4.32 µM (active); in assay [14], 379 nM (active) and 4.84 µM (active).

Consider `O=c1[nH]c2ccc(S(=O)CCN3CCC(Cc4ccc(F)cc4)CC3)cc2o1` (stereo unspecified), for which the Potency entry in [1], in assay [2], in assay [3], in [6], in assay [7] and in assay [8] was “inactive” in each case. The Potency entry in assay [9], in assay [10], in [18], in assay [11], in [12] and in assay [13] was “inactive” throughout. Also, in assay [4], the compound was called inactive. For the same compound, the activity change, positive = activation in assay [19] is -29.7%.

As to `COCCOC`, the Potency result in assay [1], in assay [5], in [6], in [7], in assay [8] and in assay [9] was “inactive” in each case. In addition, the Potency entry in assay [10], in [18], in assay [11], in assay [12], in assay [13] and in assay [14] was “inactive” in each case. Besides, the Potency in assay [2] is 4.67 µM (active); in assay [20] it was 1.46 µM (active); in assay [15], 0.74 µM (active); in assay [16] it was 0.932 µM (active); in [17] it was 0.83 µM (active). Further, in assay [4], the call was inactive.

In the case of `CC(=O)[C@H]1CC[C@H]2[C@@H]3C=CC4=CC(=O)CC[C@@]4(C)[C@@H]3CC[C@]12C`, the Potency entry in assay [1], in assay [2], in [3], in assay [6], in assay [7] and in [8] was “inactive” each time. Moreover, the Potency entry in assay [9], in assay [16], in [10], in [18], in [11] and in assay [12] was “inactive” each time. The Potency entry in [13] is “inactive”. Also, the outcome in assay [4] was inactive.
